High-throughput results deposited in PubChem by National Center for Advancing Translational Sciences (NCATS).
Most compounds without a hit are left out; they make up all but 8.1% or so of the library.
Gal4-VP16 FLuc – VP16 counterscreen qHTS for inhibitors of ROR gamma transcriptional activity; 310,000 tested, 3.5% active; Potency, µM (series often up to 53.6 µM), actives largely listed as inhibitors; Drosophila S2 Gal4-VP16 UAS-luciferase, luminescence, 20 h;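 note: Gal4-VP16 expression switched on by copper sulfate through the metallothionein promoter; nearly all actives have a fitted effect of over 50% in size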
ClpP mod – qHTS Assay for Activators of ClpP; purified B. subtilis ClpP, FRET peptide cleavage, 20 min; Potency, µM (doses to about 57.5 µM); 340,000 tested, 1.9% active; AID 651965, 2013; active = well fitted falling curve with a large enough effect; inconclusive = small, poorly fitted or top-dose-only effect; inactive = no such curve, though single readings can be large or run the other way; note: the source files actives as falling curves though it sought activators and does not explain the sign; nearly all actives have a fitted effect of over 65% in size
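Purified B. subtilis ClpP, 10 microg/mL final in Tris/HCl pH8 with KCl, BSA, glycerol and Tween-20, cleaved an Abz/nitrotyrosine-quenched decapeptide. Fluorescence (ex 320, em 430) was read at 0 and 20 min at room temperature. Delta was normalized to 5.8 microM ADEP and DMSO/no-enzyme controls.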
PINK1 modulator – A Quantitative High throughput Screen to Identify Chemical Modulators of PINK1 Expression. PINK1 immunofluorescence, high-content cytometry, 24 h. Potency, µM (top dose mostly 76.6 µM), most hits filed as activators. 410,000 tested, 0.2% active; active = well fitted activation curve with a large enough effect; inconclusive = small, poorly fitted or top-dose-only effect; cell line not stated here; note: nearly all actives have a fitted effect of over 65% in size
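Fluorescence from anti-PINK1 antibody, together with nuclear and cell stains, was scanned on a laser-scanning cytometer. Before staining, stable-line cells were incubated 24 hours with compounds at 5 concentrations; primary antibody 12 h at 10 degrees C.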
RORg inh – qHTS for inhibitors of ROR gamma transcriptional activity. Nuclear receptor ROR-gamma (Mus musculus), P51450. Drosophila S2 Gal4-RORgamma UAS-luciferase reporter, 20 h. Potency, µM (series often up to 53.6 µM), usual class: inhibitors. 310,000 tested, 5.4% active; note: nearly all actives have a fitted effect of over 60% in size
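Luciferase reporter read in Schneider cells carrying Gal4-RORγ (mouse) and UAS-Photinus luciferase; cells given compound 1 h before 700 uM copper sulfate induction, then incubated 20 h at ambient temperature.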
Sfp PPTase inh – qHTS Assay for Inhibitors of Bacillus subtilis Sfp phosphopantetheinyl transferase (PPTase). 4'-phosphopantetheinyl transferase ffp (Bacillus subtilis), Q9F4F7. Biochemical Sfp PPTase activity, qHTS. Potency, µM, hits mostly inhibitors. 310,000 tested, 3.5% active. AID 1490, 2009;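 note: the enzyme is Sfp with the accession as filed and its product quenches rhodamine fluorescence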
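Reaction rates are the 30-min fluorescence difference (ex 525, em 598 nm) in wells containing 15 nM Sfp, 5 uM rhodamine-CoA and 12.5 uM BHQ-2-YbbR at pH 7.6 with 10 mM MgCl2.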
Epigenetic derep – Quantitative High-Throughput Screen for Regulators of Epigenetic Control; murine LDR cells, GFP reporter derepression, 30 h; Potency, µM (highest dose often 53.9 µM), actives largely listed as activators; 280,000 tested, 0.2% active; AID 1865, 2009; note: nearly all actives have a fitted effect of over 60% in size
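In this reporter-derepression format, murine cells bearing a silenced integrated CMV-GFP locus incubate with test compound (30 h, 37 C), then are washed and imaged; fluorescent objects of 20–120 um count as induced cells.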
Numbers stand for hits; 0 = inactive; ? = inconclusive; - = no result shown; [ ] = dose if it differs, or a comment. Unless noted, calls come from the whole dose curve; as a rule, active = well fitted curve in the direction sought with a large enough effect; inconclusive = small, poorly fitted or top-dose-only effect, or another doubt; inactive = no such curve, though single readings can be large; an effect the other way counts as inactive or inconclusive.

SMILES	Gal4-VP16 FLuc	ClpP mod	PINK1 modulator	RORg inh	Sfp PPTase inh	Epigenetic derep
O=C(C1CCCCC1)N1CCCc2ccccc21	0	0	0	0	0	0
COc1cc(C(C[N+](=O)[O-])c2c(N)n(C)c(=O)n(C)c2=O)ccc1O (stereo not drawn)	0	-	0	14µM	0	?
CC1=C[C@@H](O)CC(C)(C)[C@@H]1/C=C/C(C)=C/C=C/C(C)=C/C=C/C=C(C)/C=C/C=C(C)/C=C/C1=C(C)C[C@H](O)CC1(C)C	0	-	-	0	50µM	-
N=C1S/C(=C\c2ccc(O)cc2)C(=O)N1c1ccc(F)cc1	2.8µM	-	0	2.5µM	0	0
CCc1nn(CC(=O)NCCN(CC(C)C)CC(C)C)c(=O)c2cc3sc(C)cc3n12	-	0	0	-	-	0
CCN1/C(=C/c2ccc3ccccc3[n+]2CC)C=Cc2ccccc21	2.8µM	0	?	8.9µM	50µM	?
Cc1ccc(S(=O)(=O)Nc2cccc3ccc(C)nc23)cc1	?	-	-	3.16µM	0	-
Cc1ccc(-c2nnc(SC(C)C(=O)NCc3ccco3)n2C)cc1 (stereo not drawn)	-	0	0	-	-	-
COc1ccc(-c2csc(NNC3=NCCCCC3)n2)cc1	?	-	0	?	13µM	0
Cc1ccc(Cl)cc1-n1c(=O)cc(N2CCN(c3ccc(F)cc3)CC2)[nH]c1=O	-	0	0	-	-	0
Cc1cccc(CN2CCC(CNC(=O)c3c(C)oc4ncnc(N5CCCCC5)c34)CC2)c1	-	0	0	-	-	0
COc1cc(OC)c(/C=C/c2cc3ccccc3c[n+]2C)c(OC)c1	-	0	11µM	-	-	-
O=C(c1cccc(F)c1)N1CCC2(CC1)CCN(c1ccc(-c3ccccc3)cc1)CC2	0	-	0	0	0	-
COC(=O)CSc1nc2ccc(C)cc2[nH]1	0	0	0	0	0	0
O=C(O)CC1S/C(=N\N=C/c2ccccc2)N(c2ccc(O)cc2)C1=O (stereo not drawn)	0	0	-	0	0	0
CCN(C(=O)CN1CCN(c2ccc(O)cc2)CC1)c1c(N)n(Cc2ccccc2)c(=O)[nH]c1=O	0	0	0	0	14µM	0
COc1ccc(CN2CCCC(n3cc(C(=O)N4CCCCC4)nn3)C2)c(OC)c1C (stereo not drawn)	-	-	0	-	-	-
CCCCN(CCC#N)c1ccc(/C=C/c2ccnc3ccccc23)cc1	-	0	-	-	-	-
CCCOC(=O)c1ccc(Oc2cn[nH]c2-c2ccc(OC)cc2O)cc1	22µM	0	0	10µM	0	0
CCCN1C(=O)/C(=C\C=C2/C=CN(CC)c3ccccc32)SC1=S	0	0	0	0	7.08µM	0
COc1cc(/C=C/C(=O)OCC(=O)NC(=O)NC(C)C)cc(S(=O)(=O)N2CCc3ccccc32)c1OC	0	20µM	0	0	0	0
COc1ccc(-n2nc3cc(C)c(N)c(Br)c3n2)cc1	0	0	0	0	39.8µM	?
COc1cc(/C=C2\SC(c3ccc(C)cc3)=NC2=O)cc(OC)c1O	0[0.365 µM]	0	0	?	11.2µM	0
CCC(Sc1ccc(C(=O)O)cc1)C(=O)O (stereo not drawn)	0	0	0	0	0	0
Cc1ccsc1/C=N/Nc1ncc(Cl)cc1Cl	5.01µM	0	0	7.08µM	0	0
SMILES	Gal4-VP16 FLuc	ClpP mod	PINK1 modulator	RORg inh	Sfp PPTase inh	Epigenetic derep
COc1ccccc1Cn1c(=O)c2ccccc2n2c(Sc3ncnc4sccc34)nnc12	?	0	0	11µM	0	0
COc1cc(=O)n2c(c1C(=O)NCc1ccco1)CCN(C(=O)c1ccc(C)c(C)c1)CC2	-	-	0	-	-	-
COc1cc(/C=N\Nc2nc3ccccc3[nH]2)cc(OC)c1OC	0	0	0	0	0	0
CCc1ccc(NC(=O)c2ccc3c(c2)c(C)c(C)n3Cc2ccccc2)cc1	-	22µM	0	-	-	0
C=C(Br)COC(c1ccco1)[C@H](Cc1ccccc1)NC(=O)OC(C)(C)C (stereo partly drawn)	-	0	-	-	-	-
O=S(=O)(Nc1cccc2cccnc12)c1ccccc1O	3.16µM	-	-	2µM	0	-
CCn1c(NC(=S)Nc2ccccc2)nc2ccccc21	2.8µM	0	0	4.5µM	0	0
O=C(CC1Sc2ncnn2C1=O)Nc1ccc(Br)cc1 (stereo not drawn)	25µM	0	0	?	50µM	0
CCCCN(Cc1cc2cc(OC)ccc2[nH]c1=O)C(=O)c1ccco1	0	32µM	0	0	?	0
COc1cccc(N2CC(NC(=O)/C=C\c3ccc4c(c3)OCO4)CC2=O)c1 (stereo not drawn)	-	0	0	-	-	0
CCCNc1nc(C#N)nc(Nc2ccccc2)n1	0	-	-	-	-	-
CCCCCc1nc2c(=O)n(C)c3ccccc3c2o1	0	0	0	0	0	0
CNC(=S)N/N=C/c1c(C)nn(-c2cccc(Cl)c2)c1Cl	1.3µM	0	0	2µM	0	0
CC1=C(C(=O)Nc2cccc(Cl)c2)C2(CCCCCC2)OC1=O	-	0	0	-	-	0
CC(C)Cn1c(N)c(C(=O)COC(=O)c2cc(C3CC3)nc3ccccc23)c(=O)n(C)c1=O	?	25µM	0	?	0	0
Cc1c(C(=O)Nc2ccncc2)oc2ccccc12	0	0	0	0	0	0
COC(=O)c1ccc(NC(=O)CSc2nc(=O)n(Cc3ccco3)c3c2CCC3)cc1	-	0	0	-	-	0
Cc1nc2c(c(C)c1CCC(=O)NCc1ccccc1)c(=O)n(C)c(=O)n2C	-	0	0	-	-	0
Cc1ccc(C)c(NC(=O)c2cnc(N3CCCC3)nc2C)c1	-	0	0	-	-	0
O=C(CSc1nnc(CNc2ccc(Cl)cc2)o1)Nc1nc2c(s1)CCCC2	?	0	0	11µM	0	0
C/C(N)=C(/C#N)C(=O)CSc1nc2ccccc2c(=O)n1Cc1ccc(F)cc1	3.55µM	0	0	2.82µM	70.8µM	0
COc1ccc(OC)c(CNC(=O)CN(c2ccc(C)cc2)S(=O)(=O)N(C)C)c1	-	0	0	-	-	0
COc1ccc(NC(=O)C(NS(=O)(=O)c2ccc3c(c2)CCCC(=O)N3)C(C)C)c(OC)c1 (stereo not drawn)	-	0	0	-	-	0
CN(C)c1ccc(-c2noc(C3CC(=O)N(c4ccc5c(c4)OCCO5)C3)n2)cc1 (stereo not drawn)	-	0	0	-	-	0
COc1cc(NC(=O)COC(=O)c2n[nH]c3ccccc23)c(C)cc1[N+](=O)[O-]	0	0	45µM	?	0	0
O=C(NCCCN1CCN(c2ccccc2F)CC1)c1nnc(Cc2ccc(Cl)cc2Cl)o1	-	0	0	-	-	0
Cc1ccc(-n2c(C)n[nH]c2=S)cc1C	?	0	0	11µM	0	0
c1ccc(-c2nc3ccccc3nc2N2CCOCC2)cc1	0	0	0	0	0	0
CCc1ccc(OCCCCCn2ccnc2)cc1	?	0	0	11.2µM	0	-
